Laboratory results taken from PubChem BioAssay (EPA / NIEHS).
Activity calls are given as the source filed them. Rule for the calls: active = hit-call score of the fitted dose curve at least 0.9, where 1 is the maximum; inactive = score below 0.9.

What was measured:
Conditions in all cases: mRNA level, 48 h; actives raise or lower the signal
[1] = read-out: Ezrin (EZR), EZR (gene 7430); assay: LTEA_HepaRG_EZR: Life Technologies and Expression Analysis (LTEA) Assay for Ezrin (EZR) using HepaRG (AID 2283491)
Outline: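 Gain or loss of EZR mRNA is scored relative to 0.5% DMSO in human HepaRG cultures treated 48 h with test chemicals in duplicate, eight half-log concentrations from 100 uM.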

[2] = read-out: Cytochrome P450 3A7 (Homo sapiens) (UniProt P24462); assay: LTEA_HepaRG_CYP3A7: Life Technologies and Expression Analysis (LTEA) Assay for CYP3A7 using HepaRG (AID 2283492)
Outline: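 Differentiated HepaRG cells in serum-free induction medium exposed 48 h in duplicate to 8-point half-log series from 100 uM top in 0.5% DMSO. CYP3A7 mRNA by qRT-PCR, normalized to ACTB/GAPDH/POLR2A, bidirectional fit versus DMSO.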

CYP3A5 (gene 1577) = assay: LTEA_HepaRG_CYP3A5: Life Technologies and Expression Analysis (LTEA) Assay for CYP3A5 using HepaRG (AID 2283493)
Outline: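 Human HepaRG hepatic cells receive 48 h chemical treatment at eight concentrations (half-log steps from 100 uM) in 0.5% DMSO. Expression of CYP3A5 is quantified by Fluidigm qRT-PCR and normalized to three reference genes.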

[3] = read-out: Fatty Acid-Binding Protein 1 (FABP1), FABP1 (gene 2168); assay: LTEA_HepaRG_FABP1: Life Technologies and Expression Analysis (LTEA) Assay for Fatty Acid-Binding Protein 1 (FABP1) using HepaRG (AID 2283494)
Outline: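 FABP1 expression by TaqMan qRT-PCR, normalised to three housekeeping genes, in HepaRG cells after 48 h chemical treatment. Eight-point half-log series topping at 100 uM in 0.5% DMSO, duplicates; gain or loss fitted relative to vehicle.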

[4] = read-out: Cytochrome P450 4A22 (Homo sapiens) (UniProt Q5TCH4); assay: LTEA_HepaRG_CYP4A22: Life Technologies and Expression Analysis (LTEA) Assay for Cytochrome P450 4A22 (CYP4A22) using HepaRG (AID 2283495)
Outline: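 Differentiated HepaRG cells in serum-free induction medium exposed 48 h in duplicate to eight half-log concentrations up to 100 uM in 0.5% DMSO. CYP4A22 mRNA quantified by TaqMan qRT-PCR, normalized to ACTB, GAPDH and POLR2A; bidirectional fit versus DMSO.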

[5] = read-out: Cytochrome P450 7A1 (Homo sapiens) (UniProt P22680); assay: LTEA_HepaRG_CYP7A1: Life Technologies and Expression Analysis (LTEA) Assay for Cytochrome P450 7A1 (CYP7A1) using HepaRG (AID 2283496)
Outline: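 HepaRG, 48 h exposure, 8-pt half-log series from 100 uM, 0.5% DMSO vehicle, duplicates. Readout: TaqMan qRT-PCR mRNA vs three housekeeping genes; bidirectional curve fit against DMSO baseline.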

[6] = read-out: Glutathione S-Transferase (GSTA2), GSTA2 (gene 2939); assay: LTEA_HepaRG_GSTA2: Life Technologies and Expression Analysis (LTEA) Assay for Glutathione S-Transferase (GSTA2) using HepaRG (AID 2283497)
Outline: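 GSTA2 transcript levels came from Fluidigm TaqMan qRT-PCR normalized to three housekeeping genes, fitted in both directions against DMSO. HepaRG cultures received chemicals for 48 h in serum-free induction medium (0.5% DMSO), 8 half-log concentrations up to 100 uM, duplicate.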

[7] = read-out: Glutamate-cysteine ligase catalytic (GCLC), GCLC (gene 2729); assay: LTEA_HepaRG_GCLC: Life Technologies and Expression Analysis (LTEA) Assay for Glutamate-cysteine ligase catalytic (GCLC) using HepaRG (AID 2283498)
Outline: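 Expression by TaqMan qRT-PCR, normalized to three housekeeping genes (ACTB, GAPDH, POLR2A), with up- or down-regulation fitted against DMSO. HepaRG cells dosed in duplicate for 48 h with 8 half-log concentrations up to 100 uM, vehicle 0.5% DMSO.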

[8] = read-out: growth arrest and DNA damage 45 (GADD45G), GADD45G (gene 10912); assay: LTEA_HepaRG_GADD45G: Life Technologies and Expression Analysis (LTEA) Assay for growth arrest and DNA damage 45 (GADD45G) using HepaRG (AID 2283499)
Outline: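 Differentiated human HepaRG cells, 48 h post-plating, exposed 48 h in serum-free induction medium to 8 half-log concentrations (top 100 uM, 0.5% DMSO) in duplicate. GADD45G mRNA measured by Fluidigm TaqMan qRT-PCR, normalized to ACTB, GAPDH, POLR2A; bidirectional fit versus DMSO.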

[9] = read-out: Glutamate-cysteine ligase regulatory (GCLM), GCLM (gene 2730); assay: LTEA_HepaRG_GCLM: Life Technologies and Expression Analysis (LTEA) Assay for Glutamate-cysteine ligase regulatory (GCLM) using HepaRG (AID 2283500)
Outline: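 Endpoint is GCLM transcript level by qRT-PCR, normalized to three housekeeping genes, after 48 h chemical exposure of human HepaRG cells (0.5% DMSO vehicle, top 100 uM, half-log dilutions). Fitting was bidirectional relative to DMSO.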

[10] = read-out: Glutathione S-transferase M3 (GSTM3), GSTM3 (gene 2947); assay: LTEA_HepaRG_GSTM3: Life Technologies and Expression Analysis (LTEA) Assay for Glutathione S-transferase M3 (GSTM3) using HepaRG (AID 2283501)
Outline: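 Differentiated human HepaRG cells were exposed in duplicate for 48 h in serum-free induction medium, 8 points from 100 uM top in half-log steps, 0.5% DMSO. GSTM3 mRNA was measured by TaqMan qRT-PCR, normalized to ACTB, GAPDH and POLR2A; bidirectional fit versus DMSO.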

[11] = read-out: Hypoxia-inducible factor 1-alpha (Homo sapiens) (UniProt Q16665); assay: LTEA_HepaRG_HIF1A: Life Technologies and Expression Analysis (LTEA) Assay for Hypoxia-inducible factor 1 (HIF1A) Trancription factor using HepaRG (AID 2283503)
Outline: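 HIF1A transcript level read by qRT-PCR (ACTB, GAPDH, POLR2A normalization) after 48 h chemical exposure of HepaRG cultures. Eight half-log concentrations, top 100 uM, 0.5% DMSO vehicle, duplicates; bidirectional curve fit against DMSO baseline.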

[12] = read-out: 3-Hydroxy-3-Methylglutaryl-CoA Synthase 2 (HMGCS2), HMGCS2 (gene 3158); assay: LTEA_HepaRG_HMGCS2: Life Technologies and Expression Analysis (LTEA) Assay for 3-Hydroxy-3-Methylglutaryl-CoA Synthase 2 (HMGCS2) using HepaRG (AID 2283504)
Outline: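 Human HepaRG cells in serum-free induction medium were exposed in duplicate for 48 h to 8-point half-log series from 100 uM top in 0.5% DMSO. HMGCS2 mRNA measured by TaqMan qRT-PCR, normalised to ACTB, GAPDH, POLR2A; bidirectional fit versus DMSO.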

[13] = read-out: Insulin Like Growth Factor 1 (IGF1), IGF1 (gene 3479); assay: LTEA_HepaRG_IGF1: Life Technologies and Expression Analysis (LTEA) Assay for Insulin Like Growth Factor 1 (IGF1) using HepaRG (AID 2283506)
Outline: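 Cells are thawed, plated and cultured 48 h, then exposed in duplicate to chemical (highest 100 uM, half-log steps, 0.5% DMSO) for another 48 h. Total RNA is analysed by Fluidigm qRT-PCR for IGF1 expression relative to vehicle.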

[14] = read-out: Intercellular Adhesion Molecule 1 (ICAM1), ICAM1 (gene 3383); assay: LTEA_HepaRG_ICAM1: Life Technologies and Expression Analysis (LTEA) Assay for Intercellular Adhesion Molecule 1 (ICAM1) using HepaRG (AID 2283507)
Outline: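 Differentiated human HepaRG cells in serum-free induction medium exposed 48 h in duplicate to 8 half-log concentrations (top 100 uM, 0.5% DMSO). ICAM1 mRNA quantified by TaqMan qRT-PCR, normalized to ACTB, GAPDH and POLR2A; bidirectional fitting versus DMSO.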

[15] = read-out: Insulin-like growth factor-binding protein 1 (IGFBP1), IGFBP1 (gene 3484); assay: LTEA_HepaRG_IGFBP1: Life Technologies and Expression Analysis (LTEA) Assay for Insulin-like growth factor-binding protein 1 (IGFBP1) using HepaRG (AID 2283508)
Outline: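 HepaRG cells, plated 48 h then switched to serum-free induction medium, exposed in duplicate for 48 h to 8-point half-log series from 100 uM in 0.5% DMSO. mRNA measured by qRT-PCR, normalized to ACTB/GAPDH/POLR2A; bidirectional fit versus DMSO.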

[16] = read-out: Interleukin 6 Receptor (IL6R), IL6R (gene 3570); assay: LTEA_HepaRG_IL6R: Life Technologies and Expression Analysis (LTEA) Assay for Interleukin 6 Receptor (IL6R) using HepaRG (AID 2283510)
Outline: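 Cells were thawed, plated and cultured 48 h, then medium was changed to serum-free induction medium. Chemicals were added in duplicate (100 uM top, half-log steps, 0.5% DMSO) for 48 h. Lysates were analyzed by qRT-PCR for IL6R expression.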

HGF (gene 3082) = assay: LTEA_HepaRG_HGF: Life Technologies and Expression Analysis (LTEA) Assay for Hepatocyte Growth Facto (HGF) using HepaRG (AID 2283505)
Outline: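 Differentiated HepaRG cells in serum-free induction medium exposed 48 h in duplicate, 8 half-log concentrations from 100 uM in 0.5% DMSO. HGF mRNA by qRT-PCR, normalised to ACTB, GAPDH, POLR2A; bidirectional fitting.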

[17] = read-out: Interleukin 6 (IL6), IL6 (gene 3569); assay: LTEA_HepaRG_IL6: Life Technologies and Expression Analysis (LTEA) Assay for Interleukin 6 (IL6) using HepaRG (AID 2283509)
Outline: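 Transcript levels, normalized to three housekeeping genes, were quantified by qRT-PCR after 48 h chemical treatment of HepaRG cells. Eight-point half-log series from 100 uM in 0.5% DMSO, duplicates. Fitted both directions against DMSO baseline.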

Measured: AC50

Sequence of Hypoxia-inducible factor 1-alpha (Homo sapiens) (Q16665 whole entry, looked up): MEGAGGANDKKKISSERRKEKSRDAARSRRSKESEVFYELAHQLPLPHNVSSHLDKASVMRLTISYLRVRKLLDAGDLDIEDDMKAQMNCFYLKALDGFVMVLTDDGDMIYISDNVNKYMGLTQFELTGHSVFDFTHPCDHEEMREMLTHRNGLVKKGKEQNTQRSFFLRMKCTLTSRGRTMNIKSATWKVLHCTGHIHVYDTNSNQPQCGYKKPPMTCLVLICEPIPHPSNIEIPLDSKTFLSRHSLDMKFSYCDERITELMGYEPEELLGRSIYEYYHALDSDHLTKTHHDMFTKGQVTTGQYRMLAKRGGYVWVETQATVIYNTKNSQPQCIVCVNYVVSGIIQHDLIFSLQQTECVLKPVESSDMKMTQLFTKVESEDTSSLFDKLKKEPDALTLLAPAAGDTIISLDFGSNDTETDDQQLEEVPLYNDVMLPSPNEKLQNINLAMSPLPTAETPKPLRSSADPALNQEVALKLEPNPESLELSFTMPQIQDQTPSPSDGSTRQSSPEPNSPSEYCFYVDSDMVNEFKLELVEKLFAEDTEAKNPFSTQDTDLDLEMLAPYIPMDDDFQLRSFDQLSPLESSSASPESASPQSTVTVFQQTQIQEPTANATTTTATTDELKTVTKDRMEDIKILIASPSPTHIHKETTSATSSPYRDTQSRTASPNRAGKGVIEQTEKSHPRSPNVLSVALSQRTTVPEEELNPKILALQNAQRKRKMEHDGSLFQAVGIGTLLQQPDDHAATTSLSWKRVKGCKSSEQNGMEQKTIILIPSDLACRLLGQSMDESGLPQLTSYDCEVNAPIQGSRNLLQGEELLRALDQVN
Sequence of Cytochrome P450 3A7 (Homo sapiens) (P24462 whole entry, looked up): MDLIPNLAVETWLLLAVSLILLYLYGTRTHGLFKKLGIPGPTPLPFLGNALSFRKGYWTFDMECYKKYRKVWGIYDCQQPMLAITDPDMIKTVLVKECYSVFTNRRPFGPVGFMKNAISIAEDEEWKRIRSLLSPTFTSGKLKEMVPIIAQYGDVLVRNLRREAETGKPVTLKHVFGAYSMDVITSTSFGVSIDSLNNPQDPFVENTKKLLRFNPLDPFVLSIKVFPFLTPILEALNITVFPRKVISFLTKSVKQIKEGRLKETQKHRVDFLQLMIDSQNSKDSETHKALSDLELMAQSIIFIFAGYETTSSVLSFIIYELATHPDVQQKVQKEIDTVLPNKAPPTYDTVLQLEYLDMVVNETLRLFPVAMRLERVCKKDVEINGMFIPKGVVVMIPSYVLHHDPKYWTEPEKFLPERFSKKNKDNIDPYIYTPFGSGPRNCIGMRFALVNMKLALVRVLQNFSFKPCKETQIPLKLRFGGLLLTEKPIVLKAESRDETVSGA

CCOc1nc(F)cc2nc(S(=O)(=O)Nc3c(Cl)cccc3Cl)nn12
active: [2] 9.92 µM | [5] 36.7 µM | [13] 14.4 µM | [15] 50 µM
not listed: HGF (gene 3082) | [17]
inactive: all other assays above

Cc1nc(N(C)C)nc(OC(=O)N(C)C)c1C
active: [2] 19.9 µM
not listed: [17]
inactive: all other assays above

COc1cc(Cl)c(OC)cc1Cl
active: [2] 8.31 µM
not listed: [11]
inactive: all other assays above

N#CN=C1SCCN1Cc1ccc(Cl)nc1
not listed: HGF (gene 3082) | [17]
inactive: all other assays above

CCCCC(O)(Cn1cncn1)c1ccc(Cl)cc1Cl (stereo unspecified)
active: [2] 89.4 µM | [3] 79.6 µM | [4] 67.8 µM | [5] 89 µM | [6] 73.2 µM | [8] 15.8 µM | [10] 82.6 µM | [11] 80.6 µM | [12] 77.9 µM | [13] 75.1 µM | [14] 83.9 µM | [15] 79.3 µM | [17] 72 µM
inactive: [1] | CYP3A5 (gene 1577) | [7] | [9] | [16]

N#Cc1c(Cl)cccc1Cl
not listed: HGF (gene 3082)
inactive: all other assays above

COCc1cnc(C2=NC(C)(C(C)C)C(=O)N2)c(C(=O)O)c1 (stereo unspecified)
not listed: HGF (gene 3082)
inactive: all other assays above

Cc1ccc(N=CN(C)C=Nc2ccc(C)cc2C)c(C)c1
not listed: HGF (gene 3082) | [17]
inactive: all other assays above

CCNC(=O)NC(=O)C(C#N)=NOC
active: [7] 9.92 µM | [12] 50 µM
not listed: [4] | [5] | HGF (gene 3082) | [17]
inactive: all other assays above
